Screens as filed in PubChem.
ATXN2 expr inh: reduces ATXN2 reporter expression in HEK-293 cells. Potency, µM (highest dose often 57 µM), usual class: inhibitors. HEK-293 ATXN2-luciferase reporter, luminescence, 24 h. 360,000 compounds, 0.72% hits; also: nearly all actives have a fitted effect of over 55% in size
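qHTS (up to 57 uM final) was run with 24 h compound exposure of reporter cells at 37 °C. Each well was multiplexed: SteadyGlo luminescence measured ATXN2-luciferase expression after a fluorogenic Gly-Phe-AFC viability readout (25 uM final).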
TGFb SMAD3 inh: inhibitors of TGF-b signaling; HepG2 CAGA-GFP TGF-b/SMAD3 reporter, GFP fluorescence, 18 h; TGF-beta stimulated, 500 pg/mL final; Potency, µM (doses to about 46.1 µM), actives largely listed as inhibitors; 410,000 compounds, 1.2% hits; AID 588855; also: nearly all actives have a fitted effect of over 65% in size
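HEPG2 CAGA-GFP, 1000 cells/well; 2 h settle, 37 C; cpd via pin tool; TGF-b 500 pg/mL final; 18 h, 37 C; GFP imaging ex488/em500-530; %Activity normalised to -TGF-b and +DMSO controls; CRC fit, curve class.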
HepG2 tox-1: counter-screen for TGF-b inhibitors: cytotoxicity in HepG2 cells | HepG2 CAGA-GFP viability, ATP luminescence, 18 h | Potency, µM (doses to about 46.1 µM), usual class: cytotoxic | 410,000 compounds, 0.76% hits | AID 588856
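CellTiter-Glo luminescence gave cytotoxicity after 18 hours at 37 degrees C. The cells were HepG2 CAGA-GFP in 1% FBS DMEM, stimulated with 500 pg/mL TGF-beta after compound addition. %Activity was normalised to no-cell wells (complete cell-killing) and DMSO (no toxicity), and curves were fitted and classified.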
ATXN viability: reduces viability in counter-screen for ATXN expression inhibitors. 400,000 compounds, 0.49% hits. AID 651635. S2 cells (HEK-293 line with an ATXN2-luciferase reporter) viability, CellTiter-Fluor protease fluorescence, 24 h. Potency, µM (top dose mostly 56.7 µM), usual class: cytotoxic; also: nearly all actives have a fitted effect of over 40% in size
TGFb confirm: confirmation of TGF-b signaling inhibitors in HepG2 reporter cells | shares compounds with TGFb SMAD3 inh | HepG2 CAGA-GFP TGF-b reporter, GFP fluorescence, 18 h; cells stimulated with TGF-beta, 500 pg/mL | Potency, µM (series often up to 46.1 µM), usual class: inhibitors | 1,600 compounds, 63% hits | AID 720534; also: nearly all actives have a fitted effect of over 65% in size
HepG2 tox-2: counter-screen for TGF-b inhibitors: cytotoxicity in HepG2 cells. shares compounds with TGFb SMAD3 inh. Potency, µM (titrated, usually from 46.1 µM), usual class: inhibitors. HepG2 CAGA-GFP viability, ATP luminescence, 18 h; cells stimulated with TGF-beta, 500 pg/mL. 1,600 compounds, 27% hits; also: nearly all actives have a fitted effect of over 70% in size
TGFb CCL64 inh: blocks TGF-b signaling in CCL64 reporter cells; 1,600 compounds, 41% hits; CCL64 CAGA-GFP reporter, TGF-b stimulated, GFP fluorescence, 18 h; Potency, µM (titrated, usually from 46.1 µM), actives largely listed as inhibitors; AID 720536; shares compounds with TGFb SMAD3 inh; also: nearly all actives have a fitted effect of over 65% in size
TGFb COP inh: blocks TGF-b signaling in HepG2 COP reporter. AID 720537. 1,600 compounds, 3% hits. HepG2 COP-GFP TGF-b reporter, GFP fluorescence, 18 h; cells stimulated by added recombinant TGF-beta. Potency, µM (doses to about 46.1 µM), hits mostly inhibitors. shares compounds with TGFb SMAD3 inh; also: nearly all actives have a fitted effect of over 70% in size
Hits are given with their value; . = inactive; ? = inconclusive; / = not tested or not shown. Only some compounds are listed: those with a hit (about 2.3% of all), similar ones and a draw of the others. Calls follow the shape of the dose curve; as a rule, active = well fitted curve in the direction sought with a large enough effect; inconclusive = small, poorly fitted or top-dose-only effect, or another doubt; inactive = no such curve, though single readings can be large; an effect the other way counts as inactive or inconclusive.

SMILES | ATXN2 expr inh | TGFb SMAD3 inh | HepG2 tox-1 | ATXN viability | TGFb confirm | HepG2 tox-2 | TGFb CCL64 inh | TGFb COP inh
CCCc1nnc(NC(=O)C(CC)OC(=O)c2cc(C)nc3ccccc23)s1 (stereo not drawn) | . | ? | . | . | ? | . | . | .
COc1cc(/C=C2\C=Cc3ccccc32)ccc1N(C)C | / | . | . | / | / | / | / | /
CC(Oc1ccc(Cl)cc1Cl)C(=O)NC1=NN(c2ccccc2)C(=O)C1 (stereo not drawn) | . | 18µM | . | . | ? | ? | ? | .
COc1ccc(C(Nc2ccccn2)c2ccc3ccc(C)nc3c2O)cc1C (stereo not drawn) | ? | ? | . | ? | / | / | / | /
O[C@H]1CN(CC2CCCCC2)[C@@H](c2ccc(Cl)cc2)C[C@@H]1n1cc(C2CC2)nn1 | ? | 10µM | 11.2µM | / | 23.1µM | 16.4µM | 23.1µM | .
COc1cc(C(=O)c2cocc2C(=O)c2ccc3c(c2)OCO3)cc(OC)c1OC | . | ? | . | . | . | . | . | .
COc1ccc(C(=O)NCC(=O)OCC(=O)c2ccc3ccccc3c2)cc1 | / | . | . | / | / | / | / | /
NS(=O)(=O)c1ccc(NC(=S)Nc2ccn(Cc3cccc4ccccc34)n2)cc1 | . | 12.6µM | . | . | 5.8µM | . | ? | .
COc1ccc(Cl)cc1Cn1c(C)c(C(=O)NCc2ccc(F)cc2)sc1=O | . | 14µM | . | . | ? | . | ? | .
OCCCn1c(C(CO)Nc2nc(-c3ccc(Cl)cc3)cs2)nc2ccccc21 (stereo not drawn) | . | 17.8µM | . | . | 14.6µM | . | ? | .
CCOc1ccc2nc(N/C(N)=N/C(=S)Nc3cccc(C)c3)nc(C)c2c1 | . | . | . | . | / | / | / | /
Cc1ccc(-n2c(SCC(=O)Nc3cccc(S(=O)(=O)NC4=NCCCCC4)c3)nc3ccccc3c2=O)cc1C | . | . | . | ? | / | / | / | /
NC(=O)c1cccc(-c2cnc(N)c(C(=O)c3cccnc3)n2)c1 | . | 10µM | . | ? | 4.6µM | 16µM | . | .
O=C(Oc1ccc(Cl)c2cccnc12)c1cccnc1 | . | 10µM | . | / | . | . | ? | .
COc1cc(S(=O)(=O)O)c(C)cc1N=Nc1c(O)ccc2cc(S(=O)(=O)O)ccc12 | / | . | . | / | / | / | / | /
C(=C\c1ccccc1)/CN1CCN(C(c2ccnc3ccccc23)c2nnnn2C2CCCCC2)CC1 (stereo not drawn) | ? | 11.2µM | . | ? | 18.4µM | ? | 18.4µM | .
COc1ccc(C(=O)C[n+]2ccc(Cl)c3ccc(Cl)cc32)cc1 | / | . | . | / | / | / | / | /
Oc1cccc(Nc2nc(-c3ccccc3Cl)nc3ccccc23)c1 | . | . | . | ? | ? | . | ? | .
Cc1ccccc1CCNC(=O)c1ccc(Cl)c(S(=O)(=O)N2CC(C)OC(C)C2)c1 (stereo not drawn) | . | 10µM | . | ? | 16µM | ? | ? | .
c1cc2c3c(c1)CCC[N+]3(C1CCCCC1)CCC2 | / | . | . | / | / | / | / | /
Cc1c(Nc2ccc3nonc3c2[N+](=O)[O-])c(=O)n(-c2ccccc2)n1C | . | . | . | . | / | / | / | /
O=C(Nc1ccc2nc(-c3ccco3)c(-c3ccco3)nc2c1)N1CCCC1 | / | ? | . | / | / | / | / | /
